# Compounds without any hit were thinned out: in the full panel of roughly 79,000, 15% have a hit. A number with no mark means an inactive call. Active and inactive are the calls of the source. Cut-off read from the data, not from the text of the source: active = growth inhibition above about 70%; inactive = the rest.
# Columns and labels:
# [1] = NCI Yeast Anticancer Drug Screen. Data for the rad50 strain (AID 155);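 note: 0% = growth of vehicle-only cultures of the same strain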; conditions: S. cerevisiae rad50 strain growth inhibition, hits give high values
# How it was run: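 A DNA repair-deficient yeast mutant serves as the test organism; compound-induced growth inhibition is calculated against vehicle-treated cells.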
# [2] = NCI Yeast Anticancer Drug Screen. Data for the mec2-1 strain (AID 157); conditions: S. cerevisiae mec2-1 strain, hits give high values
# How it was run: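 Mutant yeast (mec2-1) grown with compound; growth inhibition relative to vehicle control reported.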
# [3] = NCI Yeast Anticancer Drug Screen. Data for the sgs1 mgt1 strain (AID 161);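 note: 0% = growth of cultures given vehicle only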; conditions: S. cerevisiae sgs1 mgt1 strain, hits give high values
# How it was run: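 This yeast growth screen uses a strain with defined DNA-repair lesions; compound-treated growth is compared with vehicle-treated growth.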
# [4] = NCI Yeast Anticancer Drug Screen. Data for the cln2 rad14 strain (AID 165);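 note: 0% = growth equal to vehicle treated cultures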; conditions: S. cerevisiae cln2 rad14 strain, hits give high values
# How it was run: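 Readout is yeast growth inhibition versus vehicle-treated controls, using a strain with cln2 and rad14 alterations exposed to compound.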
# [5] = NCI Yeast Anticancer Drug Screen. Data for the bub3 strain (AID 167); conditions: S. cerevisiae bub3 mutant strain, hits give high values
# How it was run: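 Inhibition values come from growth of compound-treated mutant yeast normalised to vehicle-treated controls.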
# [6] = NCI Yeast Anticancer Drug Screen. Data for the mlh1 rad18 strain (AID 175); conditions: S. cerevisiae mlh1 rad18 strain growth inhibition, hits give high values
# How it was run: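 Genetically defined yeast (DNA repair-deficient) exposed to compounds; growth inhibition determined relative to vehicle.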
# [7] = at 5.0 µM (retest, dose inferred, filed as 0.5)
# [8] = at 50.0 µM (retest, dose inferred, filed as 5.0)
SMILES,"growth inhibition [1, 7]","growth inhibition [1, 8]",growth inhibition ([1]; at 50.0 µM),"growth inhibition [2, 7]","growth inhibition [2, 8]",growth inhibition ([2]; at 50.0 µM),"growth inhibition [3, 7]","growth inhibition [3, 8]",growth inhibition ([3]; at 50.0 µM),"growth inhibition [4, 7]","growth inhibition [4, 8]",growth inhibition ([4]; at 50.0 µM),"growth inhibition [5, 7]","growth inhibition [5, 8]",growth inhibition ([5]; at 50.0 µM),"growth inhibition [6, 7]","growth inhibition [6, 8]",growth inhibition ([6]; at 50.0 µM)
Cc1ccc(O)c(Cc2cccc(Cl)c2)c1,-2%,99% (active),99.3% (active),-7%,99% (active),99.5% (active),-2%,99% (active),99.5% (active),-21%,99% (active),99% (active),-22%,99% (active),99.3% (active),0%,99% (active),99.2% (active)
O=C(O)C(O)C(O)C(OC1OC(CO)C(O)C(O)C1O)C(O)CO.[Br][Pt].[NH-]C1CCCCC1[NH-] (configuration not stated),50%,97% (active),67.8%,65%,88% (active),62.9%,89% (active),99% (active),89.5% (active),24%,72% (active),72% (active),79% (active),97% (active),83.6% (active),69%,98% (active),56%
COc1cc(/C=C2/N=C(c3ccccc3)N(C3=NNC4(C(=O)N3)c3ccccc3-c3ccccc34)NC2=O)ccc1O,4%,3%,36.5%,-1%,7%,-5.05%,6%,14%,7.55%,3%,1%,-46.6%,-2%,-7%,27.4%,-17%,11%,20.5%
NNC(=O)C(=O)N/N=C(/CCC(=O)NCCc1ccccc1)CC(=O)c1ccccc1,1%,3%,28.5%,1%,2%,3.05%,-2%,4%,9.1%,-3%,1%,6.15%,0%,0%,-3.3%,-2%,-3%,22.6%
COc1ccccc1C1C2=C(COC2=O)OC(C)(C)Oc2cc3c(cc21)OCO3 (configuration not stated),22%,96% (active),75.8% (active),-13%,96% (active),85.1% (active),16%,96% (active),86.3% (active),35%,95% (active),87.3% (active),-22%,97% (active),89.7% (active),15%,96% (active),88% (active)
COc1ccc(CCN2CC(=O)N3CSCC3C2=O)cc1OC (configuration not stated),6%,24%,66.7%,5%,16%,7.05%,9%,27%,34.8%,4%,27%,25.4%,3%,28%,21.8%,-1%,14%,37.2%
Cc1cc(N)cc(C)c1-c1c(N)cc(Br)cc1Br,-1%,-10%,98.1% (active),-3%,-6%,97.5% (active),-4%,-9%,98.3% (active),1%,-10%,96.6% (active),-7%,-13%,98.1% (active),-2%,-9%,97.9% (active)
COC(=O)c1ccc2c(c1)C(O)NC(=O)O2 (configuration not stated),16%,97% (active),98.5% (active),15%,97% (active),98% (active),15%,98% (active),98.9% (active),18%,98% (active),98.5% (active),3%,95% (active),98.6% (active),21%,97% (active),98.5% (active)
N#Cc1ccc(Cl)cc1[N+](=O)[O-],31%,97% (active),90.3% (active),15%,98% (active),92% (active),36%,96% (active),90.8% (active),38%,96% (active),91% (active),52%,97% (active),90.2% (active),42%,96% (active),90.4% (active)
CC[N+](C)(CC)CCC(=O)/C=C/c1ccccc1,15%,54%,87.5% (active),11%,69%,93% (active),5%,55%,88.6% (active),16%,49%,53.1%,3%,74% (active),76.5% (active),11%,46%,-47.8%
Clc1ccccc1NN(Cc1ccccn1)c1ccccc1Cl,16%,54%,76.5% (active),-6%,32%,58.7%,8%,69%,58.9%,-14%,50%,57%,28%,77% (active),88.4% (active),3%,59%,71.2% (active)
OB1c2ccccc2CCc2ccccc21,-4%,99% (active),99.3% (active),-7%,99% (active),99.5% (active),-4%,99% (active),99.5% (active),-13%,98% (active),96.6% (active),-25%,99% (active),99.2% (active),-2%,99% (active),99% (active)
C=C1C(=O)[C@]23C[C@H]1CC[C@H]2[C@@]12CO[C@@H](O)[C@@H]1C(C)(C)[C@@H](O)C[C@@H]2OC3=O,8%,6%,2.3%,-19%,79% (active),-5.25%,9%,27%,25.4%,-7%,95% (active),67.2%,-5%,95% (active),-0.9%,-1%,11%,24.4%
CCS(=O)(=O)/C=C\S(=O)(=O)CC,-154%,-117%,37.2%,-52%,-36%,47.5%,-64%,-43%,47.3%,-49%,-37%,-12.7%,-65%,-59%,88.3% (active),-147%,-70%,69%
Cc1cc(C)nc(NS(=O)(=O)c2ccc(NC(=O)c3cccnc3Nc3cccc(Cl)c3)cc2)n1,-2%,33%,45.9%,-9%,34%,13.1%,6%,51%,54.9%,-10%,35%,22.1%,-6%,41%,25.5%,-1%,53%,81.5% (active)
COc1ccc(C2Oc3ccc(Cl)cc3C=C2[N+](=O)[O-])cc1OC (configuration not stated),89% (active),97% (active),74% (active),91% (active),96% (active),77% (active),86% (active),97% (active),85.5% (active),63%,96% (active),84.3% (active),88% (active),96% (active),86.7% (active),95% (active),97% (active),86.2% (active)
FC(F)(F)c1cccc(N2CCN(c3c4c(nc5ccccc35)CCCCC4)CC2)c1,-4%,96% (active),95.5% (active),4%,99% (active),97.7% (active),11%,98% (active),93.8% (active),-14%,96% (active),95.5% (active),-4%,97% (active),92% (active),22%,98% (active),95.7% (active)
O=C1CSC2(CCN(CCCN3c4ccccc4Sc4ccc(Cl)cc43)CC2)N1,8%,100% (active),98.9% (active),-4%,45%,99.1% (active),3%,53%,99.3% (active),-11%,100% (active),99% (active),-2%,99% (active),97.5% (active),-17%,99% (active),91.2% (active)
OC(c1ccccc1)(c1ccccc1)c1ccc[cH-]1.OC(c1ccccc1)(c1ccccc1)c1ccc[cH-]1.[Fe+2],3%,-5%,-0.6%,3%,-1%,9.45%,3%,-16%,-2.3%,4%,-15%,-13.6%,3%,-1%,70.4% (active),1%,-3%,35.4%
